This test concerns VDR:RXRa (NR concentration 270 nM, RXRa partner concentration 90 nM). Put plainly: PBM binding z-score (relative to random genomic background probes); higher = stronger binding; sequences stand for … in GC…GCGATTGACAGCGTAGAATGAAGG
Here is the method:
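Protein-binding microarray (Agilent 4x180K custom design, double-stranded 60-nt probes: 5' GC cap, 34-nt variable region, 24-nt constant primer region; full probe sequence given). Purified or IVT nuclear receptor:RXRα heterodimers (3:1 NR:RXRα, mostly 270:90 nM) or homodimers were incubated for 1 h in PBS with 2% milk and no ligand, then detected with Alexa488 antibodies. Fluorescence from o1-orientation probes (~5 replicates averaged) was converted to z-scores against 500 random hg19 background probes. Variable regions are seed direct-repeat (DR0–DR5) sites, all their single-nucleotide variants and half-site ablations.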
CCGAGTTGGTCAAGGTCACACACGCTATAGGTAC gave a PBM binding z-score of 4.7.
The sequence TCTAGTTGGTCACGGAGGTCCCACACGACGGGTA showed a PBM binding z-score of 1.19.
On to CGTCCAAGGTCGAAGGTCAGTGAAGAGATGACGG, for which the PBM binding z-score is 3.23.
Next, ATCGAAAGGTCGACGAGGTGAGTAAACACCGTTT: 5.22; TCTTGTAGATCAATAGAAGTTAAGAAAGTGCGCT: 0.744; AGAATGAGATTACCAAAGATCAGGGAAACGCTTG: -0.0977.
In the case of CCGAATAGGTTACGAGGGGGCATTCAGTGCGAAT, the PBM binding z-score came out at 5.89.
GCTGCTAGGTCAACTGATGGCCAGCTAAAGCTCG: the PBM binding z-score was 1.14.
Regarding TCTCGGAGGACACAAAGGTCAGAGCTTTCCAGAG, the PBM binding z-score is 3.68.
With ATATGTAGGTTGGGGTCATTCAGAAAGTAGGGAA, the PBM binding z-score was 6.03.
Next, GCTGCTAGTTCAACTGATGGTCAGCTAAAGCTCG: 0.168.
Under CGAACTAGGTCATTGACAGGACAATGAATAGTAA stands 2.62.
Next, AGAATGAGGTCACCAAAGATCAGGGAAACGCTTG: 5.55.
Regarding GCATATAGGTAATACAAGGTCAAAGTCCGATTGT, the PBM binding z-score amounted to 4.39.
In turn, AGTCAAAGTGCATCTAGGTAACGTAAGATATGCT showed a PBM binding z-score of 0.567.
Sequence ATATGTAGGTTAGGGTCAGTCAGAAAGTAGGGAA gave a PBM binding z-score of 2.49.
Take CAAACTAGGTCAAAAGGTCAAAGTCCGCTTCCCG: the PBM binding z-score came out at 6.32.
Turning to ATTTGTAGGTTACATCCGGGTCATTCAGGCTATG, the PBM binding z-score is 4.68.
With GATACAGGGTCAGCTACAGGCCAGAGTATGGAAA, the PBM binding z-score was 2.55.
Under CGTCAAAGGTCAATGCTAGGTCAGTGAAAGCATT stands 6.01; under TCTGCTAGGTCATCGATGGTCAGCTAATCTGCTA, 2.16.
For AATACAGGGTCACGAGGCCAGAGTAGGTACGAAT, the PBM binding z-score amounted to 5.41.
Turning to CGTCAAAGGTCAAGGTCAGTGAAAGAGACTCGAA, the PBM binding z-score came out at 5.77.
For CGTCTAAGGTCATAGGAGGTCAGTGAAGACAGAT, the PBM binding z-score was 6.86.
Under CCTACTGGGTCACGAAAGGTCATTGATTCAGTGA stands 6.48; under ATCGAAAGGTCGACCAGGTGAGTATACACCGTTT, 3.73; under AGAATGAGGTTAAGTTCAGGGAAACAGAATACAT, 3.33.
In the case of ATATGTAGGATAGCTGGGGTCATTCAGACTAGGC, the PBM binding z-score was 4.86.
In turn, CATACAGGGTCGGCTAGGCCAGAGTAGGGACGGC yielded a PBM binding z-score of 0.863.
CAAACTAGTTCAAGAGGTCAAAGTCCGCTTCCCG registered a PBM binding z-score of 5.54.
On to ATCGAAAGGTCTAAGGTGAGTATACCCACCCGAA, for which the PBM binding z-score amounted to 0.393.
Take GGAACGAGGTCAAAGTTGATAGCATCTGTCGACG: the PBM binding z-score was found to be 5.81.
As for CCAACTGGGCCAAAAAGGTCATTGATGCCGATAA, the PBM binding z-score came to 4.89.
As to AGTCAAAGGTCATCTAGGTAACGTAAGATATGCT, the PBM binding z-score turned out to be 6.04.
Sequence AGAATGGGGTTATACGTAGATCAGGGAAGAAAGT showed a PBM binding z-score of 3.03.
In turn, TCGCCTAGGTCATGGGCCAGTATACCACGCGAAC gave a PBM binding z-score of 2.09.
Under CCTTACGGGTCACTCCAGGTCATAGCATCGGAGT stands 5.95.
With GGAACGAGGTCAAGTTGATAGCAGAGTTTGATGG, the PBM binding z-score was found to be 5.84.
Sequence CCTACTGGGCCAAAAAGGTCATTGATGCCGATAA yielded a PBM binding z-score of 4.83.
As to CTATGTAGGTTACGGGGGTCATTCAGTTTGAAAG, the PBM binding z-score was determined as 7.72.

The values above are taken from the supplement of paper PMC6555819.
